Measured values reported in PubChem BioAssay (NCI).
The panel holds about 79,000 compounds, 15% with a hit somewhere; the sample as a whole holds those more often. A number with no mark means an inactive call. The source made the active and inactive calls. Rule as the data show it: active = growth inhibition above about 70%; inactive = the rest.

Columns and labels:
[1] = NCI Yeast Anticancer Drug Screen. Data for the rad50 strain (AID 155);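 also: 0% = growth of vehicle-only cultures of the same strain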; conditions: S. cerevisiae rad50 strain growth inhibition, active compounds read high
Summary of the method: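 Yeast carrying a defined DNA repair defect were exposed to test compounds, and growth was compared with vehicle-treated controls to give percent inhibition.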

[2] = NCI Yeast Anticancer Drug Screen. Data for the mec2-1 strain (AID 157); conditions: S. cerevisiae mec2-1 strain, active compounds read high
Summary of the method: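 Test agents were screened against the mec2-1 yeast strain, with defined DNA repair or cell cycle alteration. Growth was scored as inhibition against vehicle-only controls.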

[3] = NCI Yeast Anticancer Drug Screen. Data for the sgs1 mgt1 strain (AID 161);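 also: 0% = growth of cultures given vehicle only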; conditions: S. cerevisiae sgs1 mgt1 strain, active compounds read high
Summary of the method: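 Read-out: growth inhibition vs vehicle controls. Cells: mutant yeast strain deficient in DNA damage repair.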

[4] = NCI Yeast Anticancer Drug Screen. Data for the cln2 rad14 strain (AID 165);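 also: 0% = growth equal to vehicle treated cultures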; conditions: S. cerevisiae cln2 rad14 strain, active compounds read high
Summary of the method: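 Growth of compound-exposed yeast (cln2 rad14 genotype) measured and expressed as inhibition relative to vehicle.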

[5] = NCI Yeast Anticancer Drug Screen. Data for the bub3 strain (AID 167); conditions: S. cerevisiae bub3 mutant strain, active compounds read high
Summary of the method: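 Compounds were applied to a genetically altered yeast strain carrying a cell-cycle control defect. Growth inhibition was scored against vehicle-treated controls.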

[6] = NCI Yeast Anticancer Drug Screen. Data for the mlh1 rad18 strain (AID 175); conditions: S. cerevisiae mlh1 rad18 strain growth inhibition, active compounds read high
Summary of the method: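 In this whole-cell yeast screen, a strain with altered DNA damage repair is challenged with compound, and its growth is measured against matched vehicle-treated controls.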

[7] = at 5.0 µM (retest, dose inferred, filed as 0.5)
[8] = at 50.0 µM (retest, dose inferred, filed as 5.0)

Compound | growth inhibition [1, 7] | growth inhibition [1, 8] | growth inhibition ([1]; at 50.0 µM) | growth inhibition [2, 7] | growth inhibition [2, 8] | growth inhibition ([2]; at 50.0 µM) | growth inhibition [3, 7] | growth inhibition [3, 8] | growth inhibition ([3]; at 50.0 µM) | growth inhibition [4, 7] | growth inhibition [4, 8] | growth inhibition ([4]; at 50.0 µM) | growth inhibition [5, 7] | growth inhibition [5, 8] | growth inhibition ([5]; at 50.0 µM) | growth inhibition [6, 7] | growth inhibition [6, 8] | growth inhibition ([6]; at 50.0 µM)
Cc1ccccc1P(=O)(c1ccccc1C)c1ccccc1C | 16% | 31% | 0.55% | 16% | 28% | 12.9% | 10% | 42% | 13.1% | 11% | 51% | 32.6% | 24% | 24% | 32.5% | 15% | 45% | 4.35%
Cc1[nH]c2ccccc2c1C1=CC2(C)Nc3ccccc3C2C(C)(C)C1 (configuration not stated) | -4% | 26% | 90.2% (active) | 2% | -1% | 93.8% (active) | -4% | 23% | 92.3% (active) | 2% | -4% | 93.5% (active) | 10% | 79% (active) | 94.8% (active) | -1% | 28% | 94.7% (active)
CC1CCC(=NNC(N)=O)CC1 (configuration not stated) | -1% | -6% | 3.9% | -11% | -2% | -10.9% | -1% | -4% | 2.45% | -5% | -1% | 34.9% | -3% | -3% | 9.5% | -1% | -4% | -19.2%
COc1cc2c(c(C)c1O)[C@H]1COc3ccccc3[C@H]1O2 | -24% | -9% | 75.2% (active) | -38% | -9% | 77.8% (active) | 17% | 13% | 89.9% (active) | 10% | 11% | 57% | 10% | 61% | 83.9% (active) | -22% | 10% | 65.5%
CCCCCCCCN(CCCCCCCC)CC(O)c1cc(-c2ccc(OC)cc2)nc2cc(Cl)ccc12 (configuration not stated) | -2% | 81% (active) | 42.5% | 8% | 86% (active) | 92.5% (active) | 17% | 85% (active) | 48.6% | 8% | 76% (active) | 84% (active) | 12% | 85% (active) | 75.7% (active) | 7% | 84% (active) | 89% (active)
O=C1c2ccccc2C(=O)c2c(/C=C\N3CCCCC3)ccnc21 | 40% | 86% (active) | 87.7% (active) | 27% | 60% | 92.4% (active) | 40% | 99% (active) | 92.6% (active) | 38% | 95% (active) | 90.7% (active) | 48% | 98% (active) | 92.3% (active) | 37% | 84% (active) | 90.6% (active)
CCNc1ccccc1C | 3% | 91% (active) | 98.7% (active) | -1% | 88% (active) | 98.2% (active) | -2% | 86% (active) | 97% (active) | 2% | 97% (active) | 96.4% (active) | 7% | 82% (active) | 97.7% (active) | 3% | 97% (active) | 98.3% (active)
C#CCN(N=O)C(=O)NCCCC(NC(C)=O)C(=O)NCc1ccccc1 (configuration not stated) | -4% | 19% | 78.9% (active) | -26% | -10% | -5.35% | 3% | 36% | 43.6% | -8% | 12% | 27.1% | 6% | 26% | -13.6% | -2% | 42% | 25.8%
CCC/C(C)=N/NC(=S)SC | 70% (active) | 95% (active) | 96.8% (active) | 38% | 95% (active) | 90.5% (active) | 27% | 96% (active) | 94.2% (active) | 6% | 84% (active) | 77.5% (active) | 65% | 94% (active) | 96.7% (active) | 72% (active) | 95% (active) | 96.3% (active)
